# Laboratory results taken from PubChem BioAssay (NCATS).
# Records with an inconclusive call do not appear. A call without a number means that no potency is given here. A number with no mark means an inactive call. The source made the active and inactive calls. The call rests on the fitted dose curve; in most records, active means well fitted curve in the direction sought with a large enough effect; inconclusive means small, poorly fitted or top-dose-only effect, or another doubt; inactive means no such curve, though single readings can be large; an effect the other way counts as inactive or inconclusive.
# Test system: not listed separately
# Experiment: qHTS to identify inhibitors of the type 1 interferon - major histocompatibility complex class I in skeletal muscle: primary screen against the NCATS Mechanism Interrogation Plate v5.0 (MIPE) Libary (AID 1347411); further: nearly all actives have a fitted effect of over 65% in size; further: potency means the concentration at half of the fitted maximal effect
# Settings: iHSKM cells + IFN-b, HiBiT-tagged MHC-I luminescence, 24 h; series mostly up to 45.8 µM
# Summary of the method: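 HLA-B HiBit myoblasts, dexamethasone-free medium + 4 ng/ml IFN-b, 24 h compound, 11-pt 1:3 from 46 uM final. Readout: Nano-Glo HiBiT lytic luminescence after 10 min lysis, RT.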
row,Compound,Potency
1,CO[C@H]1C[C@@H]2CC[C@@H](C)[C@@](O)(O2)C(=O)C(=O)N2CCCC[C@H]2C(=O)O[C@H]([C@H](C)C[C@@H]2CC[C@@H](OP(C)(C)=O)[C@H](OC)C2)CC(=O)[C@H](C)/C=C(\C)[C@@H](O)[C@@H](OC)C(=O)[C@H](C)C[C@H](C)/C=C/C=C/C=C/1C,18.6 µM (active)
2,c1cc(Nc2cc(C3CC3)[nH]n2)nc(Nc2ccc3nc[nH]c3c2)n1,1.31 µM (active)
3,CCN1CCN(Cc2ccc(NC(=O)c3ccc(C)c(/C=C/c4cnc5[nH]ccc5c4OC)c3)cc2C(F)(F)F)CC1,6.58 µM (active)
4,CCCCNc1ncc2c(-c3ccc(CN4CCN(C)CC4)cc3)cn(C3CCC(O)CC3)c2n1 (centres undefined),9.3 µM (active)
5,CC(C)[C@@H](CS(=O)(=O)C(C)C)N1C(=O)[C@@](C)(CC(=O)O)C[C@H](c2cccc(Cl)c2)[C@H]1c1ccc(Cl)cc1,inactive
6,O=C(/C=C/c1cccc(S(=O)(=O)Nc2ccccc2)c1)NO,2.34 µM (active)
7,CN(C)C/C=C/C(=O)Nc1cccc(C(=O)Nc2cccc(Nc3ncc(Cl)c(-c4c[nH]c5ccccc45)n3)c2)c1,0.658 µM (active)
8,FC(F)(F)c1ccc(Nc2nc(-c3c(C(F)(F)F)nc4ccccn34)cs2)cc1,4.66 µM (active)
9,CS(=O)(=O)N1CCC(NC(=O)c2[nH]ncc2NC(=O)c2c(Cl)cccc2Cl)CC1,1.47 µM (active)
10,CNC(=O)c1cc(Oc2ccc3nc(N[C@@H]4CCCC[C@H]4O)sc3c2)ccn1,inactive
11,O=C(NCc1cccc(O)c1)Nc1nc(-c2ccncc2)cs1,18.6 µM (active)
12,CC(C)c1c2cc(-c3ccnc(NC4CCC(NC5CCOCC5)CC4)n3)ccc2nn1C (centres undefined),0.104 µM (active)
13,CC(O)c1cc(C(=O)N[C@@H](C)Cn2ccc(-c3ccc(C#N)c(Cl)c3)n2)n[nH]1 (some centres undefined),inactive
14,O=C(O)c1ccc(CN2CCC(CN[C@@H]3C[C@H]3c3ccccc3)CC2)cc1,inactive
15,CCOc1cc2ncc(C#N)c(Nc3ccc(F)c(Cl)c3)c2cc1NC(=O)/C=C/CN(C)C,2.62 µM (active)
16,CCN1CCN(Cc2ccc(NC(=O)Nc3ccc(Oc4cc(NC)ncn4)cc3)cc2C(F)(F)F)CC1,7.39 µM (active)
17,Cc1ccc([N+](=O)[O-])cc1S(=O)(=O)N(C)/N=C/c1cnc2ccc(Br)cn12,0.104 µM (active)
18,Nc1ccc(/C=C/C(=O)NCc2cc3cc(-c4ccc(C(=O)N5CCC(F)(F)CC5)cc4)cc(-c4ccc(F)cc4)c3o2)cn1,inactive
19,CC[C@H](NC(=O)[C@H](CS(=O)(=O)CC1CC1)N[C@@H](c1ccc(F)cc1)C(F)(F)F)C(=O)C(=O)NC1CC1,inactive
20,CS(=O)(=O)c1ccc(-c2nnc(/C=C/c3nnc(-c4ccc(C#N)cc4)o3)n2-c2ccccc2Cl)nc1,inactive
21,COc1cc2ncnc(Nc3ccc(F)c(Cl)c3)c2cc1NC(=O)/C=C/CN1CCCCC1,7.39 µM (active)
22,C[C@H]1[C@H](O)O[C@@H]2O[C@@]3(C)CC[C@H]4[C@H](C)CC[C@@H]1[C@@]24OO3,inactive

# Molecular target: Protein phosphatase 1D (Homo sapiens) (UniProt O15297)
# Sequence (O15297 whole entry, looked up): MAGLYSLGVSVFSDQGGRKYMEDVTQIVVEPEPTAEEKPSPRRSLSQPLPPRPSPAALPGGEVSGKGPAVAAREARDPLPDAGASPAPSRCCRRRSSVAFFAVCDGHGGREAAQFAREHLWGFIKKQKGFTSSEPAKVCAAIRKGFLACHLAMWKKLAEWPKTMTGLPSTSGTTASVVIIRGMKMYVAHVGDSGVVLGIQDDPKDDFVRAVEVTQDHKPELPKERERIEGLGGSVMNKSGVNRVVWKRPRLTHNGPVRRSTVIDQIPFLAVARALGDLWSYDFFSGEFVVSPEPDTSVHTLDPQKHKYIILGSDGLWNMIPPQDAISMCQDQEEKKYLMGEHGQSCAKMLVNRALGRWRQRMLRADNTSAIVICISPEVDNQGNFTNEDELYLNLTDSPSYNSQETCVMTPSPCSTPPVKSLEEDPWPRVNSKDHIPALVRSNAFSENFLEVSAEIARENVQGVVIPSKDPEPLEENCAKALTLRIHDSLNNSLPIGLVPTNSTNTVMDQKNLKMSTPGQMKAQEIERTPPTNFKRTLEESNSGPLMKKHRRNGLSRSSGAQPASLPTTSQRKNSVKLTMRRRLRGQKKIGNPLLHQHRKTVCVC
# Experiment: RapidFire Mass Spectrometry qHTS Assay for Modulators of WT P53-Induced Phosphatase 1 (WIP1) (AID 1347424);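 further: amount of dephosphorylated VEPPL-S-QETFS peptide product formed by WIP1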; further: potency means the concentration at half of the fitted maximal effect
# Settings: WIP1 dephosphorylation of phosphopeptide, RapidFire MS; series mostly up to 63 µM
# Summary of the method: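 RapidFire mass spectrometry measured dephosphorylated peptide after 5 min room-temperature reaction of 2 uM VEPPL-pS-QETFS with 10 nM WIP1 (50 mM Tris-HCl pH 7.5, 30 mM MgCl2, 0.1 mM EGTA, BSA), following 1 hr compound preincubation; 1 uM isotope-labelled product standard.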
row,Compound,Potency
1,CCC(C(=O)O)c1ccc(N2Cc3ccccc3C2=O)cc1 (centres undefined),inactive
2,O=C(O)c1ccccc1NCCc1ccccc1,inactive
3,Nc1ccccc1N,inactive
4,O=C(O)c1c(O)c(-c2ccccc2)nc2ccccc12,inactive
5,Cc1ccc(N)cc1O,44.7 µM (active)
6,CCOCCOC(=O)/C=C/c1ccc(OC)cc1,inactive

# Molecular target: Protein phosphatase 1D (Homo sapiens) (UniProt O15297)
# Experiment: Rhodamine-PBP qHTS Assay for Modulators of WT P53-Induced Phosphatase 1 (WIP1) (AID 1347425)
# Settings: recombinant WIP1, Rhodamine-PBP phosphate fluorescence, real-time; series mostly up to 57.5 µM
# Summary of the method: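 Read-out: Rhodamine-PBP fluorescence (ex 525/em 598 nm) for released Pi, read each minute for 11 min after adding 10 uM VEPPL-pS-QETFS; signal taken as f1 minus pre-substrate f0. Enzyme 5 nM WIP1 with 1 hr room-temperature compound preincubation.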
row,Compound,outcome
1,CCC(C(=O)O)c1ccc(N2Cc3ccccc3C2=O)cc1 (centres undefined),inactive
2,O=C(O)c1ccccc1NCCc1ccccc1,inactive
3,Nc1ccccc1N,inactive
4,O=C(O)c1c(O)c(-c2ccccc2)nc2ccccc12,inactive
5,CCOCCOC(=O)/C=C/c1ccc(OC)cc1,inactive

# Test system: not listed separately
# Experiment: Primary qHTS for inhibitors of La Crosse Virus (LACV) - induced cell death in SH-SY5Y cells (AID 1508616);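 further: top concentration of the series differs between compounds; higher means more rescue of cells from virus-induced death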
# Settings: SH-SY5Y LACV cytopathicity rescue, ATP luminescence, 6 d; series mostly up to 4.29 µM
# Summary of the method: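 Cytopathicity rescue screen: compounds pinned onto SH-SY5Y cells, which are then infected with LACV (MOI 0.01) and held 6 days at 37C. Percent activity is scaled between infected DMSO control and uninfected DMSO control.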
row,Compound,outcome
1,CCC(C(=O)O)c1ccc(N2Cc3ccccc3C2=O)cc1 (centres undefined),inactive
2,O=C(O)c1ccccc1NCCc1ccccc1,inactive
3,O=C(O)c1c(O)c(-c2ccccc2)nc2ccccc12,inactive
4,Cc1ccc(N)cc1O,inactive

# Molecular target: Calcium and integrin-binding protein 1 (Homo sapiens) (UniProt Q99828)
# Sequence (Q99828 whole entry, looked up): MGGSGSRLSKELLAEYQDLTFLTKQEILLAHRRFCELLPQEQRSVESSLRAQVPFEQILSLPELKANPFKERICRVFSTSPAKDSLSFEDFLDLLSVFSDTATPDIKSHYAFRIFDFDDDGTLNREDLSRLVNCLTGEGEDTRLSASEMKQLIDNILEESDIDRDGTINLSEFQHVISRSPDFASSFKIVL
# Experiment: Primary qHTS for Identification of Calcium Integrin Binding Protein 1 (CIB1) Competitor (AID 1508620); further: potency means the concentration at half of the fitted maximal effect;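 on activity change, negative = inhibition: GST tagged CIB1 binding a fluorescein labelled alphaIIb integrin peptide tracer; top concentration of the series differs between compounds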
# Settings: CIB1-GST / FITC-alphaIIb peptide fluorescence polarization; series mostly up to 114 µM
# Summary of the method: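 CIB1-GST (1 uM final) and compound incubated 15 min at room temperature before adding FITC-alphaIIb peptide tracer (100 nM final). Competition for binding read by fluorescence polarization (ex 480, em 540) after another 15 min at room temperature.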
Compound,Potency,"activity change, negative = inhibition"
CCC(C(=O)O)c1ccc(N2Cc3ccccc3C2=O)cc1 (centres undefined),inactive,
O=C(O)c1ccccc1NCCc1ccccc1,inactive,
CO[C@H]1C[C@@H]2CC[C@@H](C)[C@@](O)(O2)C(=O)C(=O)N2CCCC[C@H]2C(=O)O[C@H]([C@H](C)C[C@@H]2CC[C@@H](OP(C)(C)=O)[C@H](OC)C2)CC(=O)[C@H](C)/C=C(\C)[C@@H](O)[C@@H](OC)C(=O)[C@H](C)C[C@H](C)/C=C/C=C/C=C/1C,inactive,
c1cc(Nc2cc(C3CC3)[nH]n2)nc(Nc2ccc3nc[nH]c3c2)n1,inactive,
CC(=O)c1ccc(O[C@@H]2O[C@H](CO)[C@@H](O)[C@H](O)[C@H]2O)cc1,inactive,
CCN1CCN(Cc2ccc(NC(=O)c3ccc(C)c(/C=C/c4cnc5[nH]ccc5c4OC)c3)cc2C(F)(F)F)CC1,inactive,
Nc1ccccc1N,100 µM (active),
CCCCNc1ncc2c(-c3ccc(CN4CCN(C)CC4)cc3)cn(C3CCC(O)CC3)c2n1 (centres undefined),inactive,
CC(C)[C@@H](CS(=O)(=O)C(C)C)N1C(=O)[C@@](C)(CC(=O)O)C[C@H](c2cccc(Cl)c2)[C@H]1c1ccc(Cl)cc1,inactive,
O=C(c1cccc(Cl)c1F)N1CCN(Cc2cccc(Nc3nccs3)n2)CC1,inactive,
Cc1cc(=O)oc2c(C=O)c(O)ccc12,inactive,
CC(C)CC(=O)OC1OC=C(CO[C@@H]2O[C@H](CO)[C@@H](O)[C@H](O)[C@H]2O)C2CC(O)C(O)(CO)C12 (some centres undefined),inactive,
C=CC(C)(O)CC/C=C(\C)C(=O)OC1C(O)C(CO)OC(OC(=O)C23CCC(C)(C)CC2C2=CCC4C5(C)CCC(OC6OC(COC7OCC(OC(C)=O)C(O)C7OC7OC(COC(C)=O)C(O)C(O)C7O)C(O)C(O)C6O)C(C)(C)C5CCC4(C)C2(C)C(O)C3O)C1OC1OCC(OC2OCC(O)C(OC3OCC(O)C(O)C3O)C2O)C(O)C1O (centres undefined),,3.39% [at 12.4 µM]
CC[C@]1(O)CC2CN(CCc3c([nH]c4ccccc34)[C@@](C(=O)OC)(c3cc4c(cc3OC)N(C)[C@H]3[C@@](O)(C(=O)OC)[C@H](OC(C)=O)[C@]5(CC)C=CCN6CC[C@]43[C@@H]65)C2)C1 (some centres undefined),inactive,
O=C(/C=C/c1cccc(S(=O)(=O)Nc2ccccc2)c1)NO,inactive,
CN(C)C/C=C/C(=O)Nc1cccc(C(=O)Nc2cccc(Nc3ncc(Cl)c(-c4c[nH]c5ccccc45)n3)c2)c1,inactive,
O=C(O)c1c(O)c(-c2ccccc2)nc2ccccc12,inactive,
FC(F)(F)c1ccc(Nc2nc(-c3c(C(F)(F)F)nc4ccccn34)cs2)cc1,inactive,
CS(=O)(=O)N1CCC(NC(=O)c2[nH]ncc2NC(=O)c2c(Cl)cccc2Cl)CC1,inactive,

Compound,Potency,"activity change, negative = inhibition"
CC(=O)OC[C@@]12C(=O)C[C@@H](C)[C@]3(C[C@@H](c4ccoc4)O[C@H]3OC(C)=O)[C@H]1CCC[C@]21CO1,inactive,
CNC(=O)c1cc(Oc2ccc3nc(N[C@@H]4CCCC[C@H]4O)sc3c2)ccn1,inactive,
O=C(NCc1cccc(O)c1)Nc1nc(-c2ccncc2)cs1,inactive,
CC(=O)O[C@H]1C[C@@]2(C)[C@@H](CC[C@H]3[C@@]4(C)C=CC(=O)[C@@H](C)[C@@H]4[C@H](O)C(=O)[C@@]32C)/C1=C(/CCC=C(C)C)C(=O)O,inactive,
CC(C)c1c2cc(-c3ccnc(NC4CCC(NC5CCOCC5)CC4)n3)ccc2nn1C (centres undefined),inactive,
CC(O)c1cc(C(=O)N[C@@H](C)Cn2ccc(-c3ccc(C#N)c(Cl)c3)n2)n[nH]1 (some centres undefined),inactive,
O=C(O)c1ccc(CN2CCC(CN[C@@H]3C[C@H]3c3ccccc3)CC2)cc1,inactive,
CCOc1cc2ncc(C#N)c(Nc3ccc(F)c(Cl)c3)c2cc1NC(=O)/C=C/CN(C)C,inactive,
CCN1CCN(Cc2ccc(NC(=O)Nc3ccc(Oc4cc(NC)ncn4)cc3)cc2C(F)(F)F)CC1,inactive,
COc1cc(Nc2nc3ccccc3nc2NS(=O)(=O)c2ccc(NC(=O)c3ccc(OC)c(C)c3)cc2)cc(OC)c1,inactive,
Cc1ccc([N+](=O)[O-])cc1S(=O)(=O)N(C)/N=C/c1cnc2ccc(Br)cn12,inactive,
Nc1ccc(/C=C/C(=O)NCc2cc3cc(-c4ccc(C(=O)N5CCC(F)(F)CC5)cc4)cc(-c4ccc(F)cc4)c3o2)cn1,inactive,
CC[C@H](NC(=O)[C@H](CS(=O)(=O)CC1CC1)N[C@@H](c1ccc(F)cc1)C(F)(F)F)C(=O)C(=O)NC1CC1,inactive,
CS(=O)(=O)c1ccc(-c2nnc(/C=C/c3nnc(-c4ccc(C#N)cc4)o3)n2-c2ccccc2Cl)nc1,inactive,
CCOCCOC(=O)/C=C/c1ccc(OC)cc1,inactive,
COc1cc2ncnc(Nc3ccc(F)c(Cl)c3)c2cc1NC(=O)/C=C/CN1CCCCC1,inactive,
C[C@H]1[C@H](O)O[C@@H]2O[C@@]3(C)CC[C@H]4[C@H](C)CC[C@@H]1[C@@]24OO3,inactive,
CC1OC(OC2C(OC3C(O[C@H]4CC[C@@]5(C)C(CC[C@]6(C)C5C(=O)C=C5C7CC(C)(C)CC(O)[C@]7(C)CC[C@]56C)C4(C)C)OC(C(=O)O)C(O)C3O)OCC(O)C2O)C(O)C(O)C1O (some centres undefined),inactive,
